Here are results for 54 sequences from the supplement of paper PMC10681739.

For experiment [1], the target named is T1, ETS1 (UniProt P14921).
T1 sequence: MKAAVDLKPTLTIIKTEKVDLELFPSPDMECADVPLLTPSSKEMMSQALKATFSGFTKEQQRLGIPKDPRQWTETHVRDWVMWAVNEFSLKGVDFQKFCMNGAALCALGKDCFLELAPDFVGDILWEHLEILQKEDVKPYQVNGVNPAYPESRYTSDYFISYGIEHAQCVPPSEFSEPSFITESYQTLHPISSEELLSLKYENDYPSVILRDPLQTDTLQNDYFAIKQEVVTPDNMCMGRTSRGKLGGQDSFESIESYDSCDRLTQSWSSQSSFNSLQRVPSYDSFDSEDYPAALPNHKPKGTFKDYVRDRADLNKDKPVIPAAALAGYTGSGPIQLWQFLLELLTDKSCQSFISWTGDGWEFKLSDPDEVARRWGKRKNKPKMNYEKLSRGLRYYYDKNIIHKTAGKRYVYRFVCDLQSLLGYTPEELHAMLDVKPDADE
The experiment in a line: ETS1 binding intensity (PBM fluorescence), ETS1 alone (arbitrary fluorescence units); higher = stronger binding. As to conditions: ETS1 concentration 1 nM; RUNX1 concentration 0 nM.

Experiment [2] has as its target T1, ETS1. The experiment in a line: ETS1 binding intensity (PBM fluorescence) in presence of RUNX1, normalised to ETS1-only experiment (arbitrary fluorescence units); higher = stronger binding. As to conditions: ETS1 concentration 1 nM; RUNX1 concentration 25 nM.
Experiment [3] concerns the target RUNX1 (UniProt Q01196). The experiment can be described thus: TF binding intensity (PBM fluorescence), negative control probe (arbitrary fluorescence units); higher = stronger binding. On the procedure: (§1)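 gcPBM negative-control 36-bp genomic probes lacking TF binding sites. Each was incubated with recombinant human ETS1 or RUNX1 alone and detected by antibody fluorescence. Values are medians over replicate spots (4 spots for the ETS1-RUNX1 arrays, 3 for the ETS1-ETS1 array). The probes sit in constant array flanks that are not printed.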

Experiment [4] concerns the target T1, ETS1. The experiment is described as above. On the procedure: as §1

Chain of RUNX1 (Q01196 whole entry): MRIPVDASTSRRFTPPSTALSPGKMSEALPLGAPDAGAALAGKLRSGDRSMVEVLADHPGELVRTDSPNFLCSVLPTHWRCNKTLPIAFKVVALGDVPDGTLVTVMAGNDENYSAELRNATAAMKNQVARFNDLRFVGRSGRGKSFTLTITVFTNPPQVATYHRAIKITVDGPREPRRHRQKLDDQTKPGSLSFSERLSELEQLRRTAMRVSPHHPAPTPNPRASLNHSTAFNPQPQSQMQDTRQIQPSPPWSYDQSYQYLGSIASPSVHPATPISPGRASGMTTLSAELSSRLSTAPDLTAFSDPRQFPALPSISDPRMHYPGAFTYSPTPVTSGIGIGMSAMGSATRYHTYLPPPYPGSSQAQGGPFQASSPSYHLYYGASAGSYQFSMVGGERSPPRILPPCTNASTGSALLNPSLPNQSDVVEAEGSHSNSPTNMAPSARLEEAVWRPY

Turning to CGGCGCTCGCGGAAGTGCCGCGGTGCCTGCTCTGCA, the values for the ETS1 binding intensity in experiment [1] and in experiment [2] were 796 and 759, respectively.

For GCACCATCTCCCGACTTCCGCGGTGTCCCAGGTCCT, the figures for the ETS1 binding intensity in experiment [1] and in experiment [2] were 559 and 434, respectively.

Take TTGAAAAGGAAGTTCATTTGTACTGAGGTGGTTTTA: the ETS1 binding intensity came out at 602 in experiment [1] and 698 in experiment [2].

On to GGTTTCACTTCCTGCGTTGGGCCTTGTGGCCTCCTT, for which the ETS1 binding intensity was 783 in experiment [1] and 787 in experiment [2].

Regarding AAGTCAGAGTTTACTTCCGAACCCACAGTGCCAAGC, the ETS1 binding intensity in experiment [1] came to 423; in experiment [2], 486.

On to CCCCAGGTTGCTTCCGTTCTGGGAACCGCGTCCTCG, for which the figures for the ETS1 binding intensity in experiment [1] and in experiment [2] were 1190 and 984, respectively.

As for GGTCCAGGAAGACGTCAAGGGCTTGGTTTTGTAAAC, the ETS1 binding intensity in experiment [1] worked out at 505; in experiment [2] it was 448.

Take GTGCAGGCCGGAAGGAAAAGGGTTGTGGGGCTCATT: the figures for the ETS1 binding intensity in experiment [1] and in experiment [2] were 1180 and 1420, respectively.

As to GGCAGGAGCTTCCGGCTCAGCCCTGCGGCCTGTGCC, the figures for the ETS1 binding intensity in experiment [1] and in experiment [2] were 498 and 768, respectively.

As for CTGTCAGGATGTTGGCTTGTGAGCCCACAATCCTCT, the ETS1 binding intensity in experiment [1] was determined as 413; in experiment [2], 451.

In the case of CTCTTCTCAGGAAGGGGCTGTGGGATGTAGGATTCC, the ETS1 binding intensity stood at 638 in experiment [1] and 610 in experiment [2].

Turning to GGGGCAGGAAACAGCGTCCTGCGCGGGTAGCCCCTG, the figures for the ETS1 binding intensity in experiment [1] and in experiment [2] were 775 and 918, respectively.

Regarding GCAGAAGGAAGTGTGGCTTGGCGCGGTGGCTCACAC, the ETS1 binding intensity in experiment [1] was 475; in experiment [2], 405.

For CTCAGAGCTGCGGAAACTACAACTCCCACAAGGCTG, the ETS1 binding intensity was 738 in experiment [1] and 633 in experiment [2].

For GACGCATAAACAGGAAGGCCTGCGGGAGGGCCCGCC, the ETS1 binding intensity in experiment [1] turned out to be 855; in experiment [2] it was 948.

Regarding CGAGTCAGGAAATCACAGCTCTGCGGGTGGGCTCCT, the ETS1 binding intensity is 458 in experiment [1] and 623 in experiment [2].

As for GAGCACATTTCCTTTTGCTTCCAGATACCACAGTGA, the ETS1 binding intensity stood at 445 in experiment [1] and 412 in experiment [2].

Consider CTTACAGATAAGGAAACTGAGGTTAAAATGTAGGGG, for which the ETS1 binding intensity in experiment [1] came to 681; in experiment [2], 656.

As to TGTTGGCTGTCCTCCGGAAACCCGCGCCTGGGTCGC, the ETS1 binding intensity in experiment [1] amounted to 1820; in experiment [2], 1930.

As to CCCGCTTCCGCGTTTTACTCGGTGCCCGCAGCGCCG, the ETS1 binding intensity in experiment [1] came out at 445; in experiment [2], 389.

For the sequence GCTTTTCCGCTCCCAGAGTGCCCCGCCCACAGTTCA, the ETS1 binding intensity in experiment [1] is 477; in experiment [2], 426.

With AGCGGTGTTTCAGGATGTGAGGGCCCGCAGGAGCCG, the ETS1 binding intensity in experiment [1] was 666; in experiment [2], 837.

CAGAGGAGGAAGAGGAAGCCACAGCGATAGGGTCAC: the results for the ETS1 binding intensity in experiment [1] and in experiment [2] were 522 and 520, respectively.

With TGGGCCAGCACGTCCGGGTGGTCAGGACGCGCGCTT, the figures for the ETS1 binding intensity in experiment [1] and in experiment [2] were 458 and 451, respectively.

Take AGTACAAAGGGGAAATGTCTCTTGGTGGTTGATAAG: the ETS1 binding intensity in experiment [1] is 628; in experiment [2], 564.

For GAATGACAGGAAGATGATTAGTGATAGTGGGTTTGG, the ETS1 binding intensity in experiment [1] came to 740; in experiment [2], 880.

Take CCCTCTGAGACAGGATTTGCTTCCCACACAAGGCTA: the values for the ETS1 binding intensity in experiment [1] and in experiment [2] were 495 and 629, respectively.

CTTTTTGATTTCCTCAAGCATCCCACAAATACACAG: the ETS1 binding intensity in experiment [1] amounted to 539; in experiment [2] it was 659.

On to GCCGTGAGAAACATCCTGCCTAACCACCTGACTACA, for which the ETS1 binding intensity in experiment [1] came to 618; in experiment [2], 678.

For the sequence TGCACTCCACTTCCCCTCGCCCGCAGTGAGCAGTCA, the figures for the ETS1 binding intensity in experiment [1] and in experiment [2] were 426 and 450, respectively.

TTGGTGGCTTCCTGCCCAGGAGACCACACCCAGCTT: the ETS1 binding intensity in experiment [1] worked out at 540; in experiment [2], 486.

Regarding “CCATGATGTTTGTGATTTCCGGCAGATGATGAGTAA (protein concentration 2 nM)”, the TF binding intensity in experiment [3] is 970.

In turn, “GCCCTGAGACTTGCCTTGCAATGCCATGTTTGTGTA (protein concentration 10 nM)” had a TF binding intensity in experiment [4] of 125.

Take “CTCCCTTGCTCACAACTTCCTCTTGCTGTCTGCTTC (protein concentration 2 nM)”: in experiment [3], the TF binding intensity came out at 1170.

In the case of “TGGGCGGGGAGAGGACGGAAGGAGTAGGCTTCGGGA (protein concentration 2 nM)”, in experiment [3], the TF binding intensity is 1020.

Consider “AGGAGGAGATGGGACAGGAAGGAATAGATGGGAGCA (protein concentration 2 nM)”, for which the TF binding intensity in experiment [3] turned out to be 1720.

The sequence “CAACGTTCTTCTGTTCTTCCGTCTGTCGACCGAACT (protein concentration 2 nM)” registered a TF binding intensity in experiment [3] of 945.

The sequence “TATCACTTCTGGCGAAGGAAATGGAAGAATCTATGG (protein concentration 2 nM)” had a TF binding intensity in experiment [3] of 1010.

In experiment [3], “ATCAAGGCGCGGCGGCGGAAAAATGTGAAATGGCTT (protein concentration 2 nM)” registered a TF binding intensity of 920.

The sequence “ATTTCTGTGCAGTCACTTCCTCTTCTTAGGTCATAG (protein concentration 2 nM)” registered a TF binding intensity in experiment [3] of 1010.

The sequence “TCCCTGCTGGTCCTGGTTCCGGCACACCAGGCCCTC (protein concentration 2 nM)” registered a TF binding intensity in experiment [3] of 864.

For “TCCAGGGCCACCCCATTTCCTGCCCTCAGCACTTCG (protein concentration 2 nM)”, the TF binding intensity in experiment [3] came to 929.

In experiment [3], “ATGTGTGTGTTTTTCCTTCCGGTTGCTGTGAGGTGA (protein concentration 2 nM)” displayed a TF binding intensity of 919.

“AATTCTGGGGAGCGAAGGAAATTGGCTTTCGAGGCG (protein concentration 2 nM)” returned a TF binding intensity in experiment [3] of 1200.

Sequence “GGGTGCAGAAGCCAGCGGAAGCGGAGCGCTACAAGC (protein concentration 2 nM)” displayed a TF binding intensity in experiment [3] of 784.

As to “AGGAGTTTGCTCATCCTTCCGGATCCAAAGGCTGCG (protein concentration 2 nM)”, the TF binding intensity in experiment [3] turned out to be 712.

The sequence “TAACTCTTTGCTATCCTTCCGCTGAGCTTCATCTTC (protein concentration 2 nM)” showed a TF binding intensity in experiment [3] of 963.

Turning to “CCGCACGCGGGCGCGGGCCAGCTGCAGATGGAGAAC (protein concentration 10 nM)”, the TF binding intensity in experiment [4] is 136.

As to “GGTGTCAAAGCCGAGCGGAAGCGGGGCTGGAATTGG (protein concentration 2 nM)”, the TF binding intensity in experiment [3] was 891.

In experiment [4], “GATGTGGCCTATAGGGATCCTTCACTTAGGCATGAG (protein concentration 10 nM)” had a TF binding intensity of 121.

In experiment [3], “ACGCTGCGCATGCGCCGGAAGTTGCAGCCGTGAAGC (protein concentration 2 nM)” came in with a TF binding intensity of 811.

The sequence “ACGGCAAGTAAAGTGTTTCCGGCTCAGGTGTCATGG (protein concentration 2 nM)” returned a TF binding intensity in experiment [3] of 852.

Take “CTCAGCGGCCGAACCCGGAAGTTCGGGGCCGAGTTC (protein concentration 2 nM)”: the TF binding intensity in experiment [3] came to 901.

Turning to “GCCTCACAAAAGAACAGGATGTTGTTGATTTGTCAC (protein concentration 2 nM)”, the TF binding intensity in experiment [3] worked out at 828.
